# About 79,000 compounds went through this panel and 15% of them were active in at least one assay; those are over-represented in the sample as a whole. Values without a mark were called inactive. Activity calls are given as the source filed them. Rule as the data show it: active = growth inhibition above about 70%; inactive = the rest.
# Assays:
# [1] = NCI Yeast Anticancer Drug Screen. Data for the rad52 strain (AID 147);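 also: 0% = growth of vehicle-treated control cultures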; conditions: S. cerevisiae rad52 mutant growth inhibition, hits give high values
# How it was run: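 Read-out: growth inhibition versus vehicle-treated controls. Cells were a DNA repair-deficient yeast strain treated with compounds.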
# [2] = NCI Yeast Anticancer Drug Screen. Data for the wt1 strain (AID 149);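 also: 0% = growth of vehicle-treated wt1 cultures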; conditions: S. cerevisiae wt1 strain (SPY 50644) growth inhibition, hits give high values
# How it was run: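 Vehicle-normalised growth inhibition; strain wt1; compound exposure.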
# [3] = NCI Yeast Anticancer Drug Screen. Data for the rad50EPP+ strain (AID 151);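 also: 0% = growth of vehicle-treated control cultures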; conditions: S. cerevisiae rad50 mutant strain, hits give high values
# How it was run: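 Growth inhibition read against vehicle controls in rad50EPP+ yeast, a strain altered in DNA damage repair, after compound exposure.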
# [4] = NCI Yeast Anticancer Drug Screen. Data for the mgt1 strain (AID 153); conditions: S. cerevisiae mgt1 mutant growth inhibition, hits give high values
# How it was run: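 mgt1 yeast grown with test compound; read-out is growth inhibition versus vehicle-treated cultures.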
# [5] = NCI Yeast Anticancer Drug Screen. Data for the rad50 strain (AID 155);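 also: 0% = growth of vehicle-only cultures of the same strain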; conditions: S. cerevisiae rad50 strain growth inhibition, hits give high values
# How it was run: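 A DNA repair-deficient yeast mutant serves as the test organism; compound-induced growth inhibition is calculated against vehicle-treated cells.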
# [6] = NCI Yeast Anticancer Drug Screen. Data for the mec2-1 strain (AID 157); conditions: S. cerevisiae mec2-1 strain, hits give high values
# How it was run: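 Yeast mec2-1 mutant treated with compound. Readout: growth inhibition vs vehicle controls.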
# [7] = NCI Yeast Anticancer Drug Screen. Data for the rad14 strain (AID 159);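 also: 0% = growth of vehicle-treated control cultures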; conditions: S. cerevisiae rad14 strain growth inhibition, hits give high values
# How it was run: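 Vehicle-treated cultures served as the baseline for growth inhibition of a DNA repair-mutant yeast strain exposed to each compound.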
# [8] = NCI Yeast Anticancer Drug Screen. Data for the CLN2oe strain (AID 163);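 also: 0% = growth of vehicle-only control cultures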; conditions: S. cerevisiae CLN2oe strain, hits give high values
# How it was run: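 Read-out: yeast growth inhibition, expressed relative to vehicle-only controls. The strain bears an engineered cell-cycle alteration.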
# [9] = NCI Yeast Anticancer Drug Screen. Data for the cln2 rad14 strain (AID 165);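 also: 0% = growth equal to vehicle treated cultures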; conditions: S. cerevisiae cln2 rad14 strain, hits give high values
# How it was run: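 cln2 rad14 yeast strain; compound exposure; growth inhibition read vs vehicle controls.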
# [10] = NCI Yeast Anticancer Drug Screen. Data for the bub3 strain (AID 167); conditions: S. cerevisiae bub3 mutant strain, hits give high values
# How it was run: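 Inhibition values come from growth of compound-treated mutant yeast normalised to vehicle-treated controls.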
# [11] = NCI Yeast Anticancer Drug Screen. Data for the wt2 strain (AID 169);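 also: 0% = growth of vehicle-treated yeast cultures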; conditions: S. cerevisiae wt2 strain growth inhibition, hits give high values
# How it was run: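 Read-out: growth inhibition versus vehicle-treated control cultures after compound exposure of the yeast strain.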
# [12] = NCI Yeast Anticancer Drug Screen. Data for the mlh1 strain (AID 171);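 also: 0% = growth of vehicle-treated control cultures of the same strain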; conditions: S. cerevisiae mlh1 strain growth inhibition, hits give high values
# How it was run: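 Read-out: growth inhibition versus vehicle controls. Strain: engineered yeast with a defined DNA repair or cell cycle defect, compound-treated.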
# [13] = NCI Yeast Anticancer Drug Screen. Data for the sgs1 strain (AID 173);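 also: 0% = growth of vehicle-only control cultures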; conditions: S. cerevisiae sgs1 mutant, hits give high values
# How it was run: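 Read-out: yeast growth inhibition relative to vehicle controls, following compound exposure of a strain with a defined DNA repair/cell cycle alteration.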
# [14] = NCI Yeast Anticancer Drug Screen. Data for the rad18 strain (AID 177); conditions: S. cerevisiae rad18 mutant growth inhibition, hits give high values
# How it was run: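 Readout: growth inhibition vs vehicle controls. Cells: genetically altered yeast strain, DNA repair defect.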
# [15] = NCI Yeast Anticancer Drug Screen. Data for the sgs1 mgt1 strain (AID 161);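 also: 0% = growth of cultures given vehicle only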; conditions: S. cerevisiae sgs1 mgt1 strain, hits give high values
# How it was run: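 Mutant yeast exposed to compound; growth scored against vehicle-only wells.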
# [16] = NCI Yeast Anticancer Drug Screen. Data for the mlh1 rad18 strain (AID 175); conditions: S. cerevisiae mlh1 rad18 strain growth inhibition, hits give high values
# How it was run: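 Yeast w/ defined DNA-repair lesions; compound exposure; growth vs vehicle controls → % inhibition.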
# [17] = at 5.0 µM (retest, dose inferred, filed as 0.5)
# [18] = at 50.0 µM (retest, dose inferred, filed as 5.0)
compound,measurement,setting,value
COC1=C(OC)C(=O)C(Sc2ccc3ccccc3c2)=CC1=O,growth inhibition,[1]; at 1.2 µM,-19%
same,growth inhibition,[1]; at 3.7 µM,-19%
same,growth inhibition,[1]; at 11.0 µM,56%
same,growth inhibition,[1]; at 33.0 µM,93% (active)
same,growth inhibition,[1]; at 100.0 µM,92% (active)
same,growth inhibition,[2]; at 1.2 µM,-73%
same,growth inhibition,[2]; at 3.7 µM,-61%
same,growth inhibition,[2]; at 11.0 µM,-13%
same,growth inhibition,[2]; at 33.0 µM,94% (active)
same,growth inhibition,[2]; at 100.0 µM,92% (active)
same,growth inhibition,[3]; at 1.2 µM,-29%
same,growth inhibition,[3]; at 3.7 µM,-10%
same,growth inhibition,[3]; at 11.0 µM,67%
same,growth inhibition,[3]; at 33.0 µM,95% (active)
same,growth inhibition,[3]; at 100.0 µM,97% (active)
same,growth inhibition,[4]; at 1.2 µM,-46%
same,growth inhibition,[4]; at 3.7 µM,-47%
same,growth inhibition,[4]; at 11.0 µM,8%
same,growth inhibition,[4]; at 33.0 µM,94% (active)
same,growth inhibition,[4]; at 100.0 µM,92% (active)
same,growth inhibition,[5]; at 1.2 µM,-15%
same,growth inhibition,[5]; at 3.7 µM,0%
same,growth inhibition,[5]; [17],17%
same,growth inhibition,[5]; at 11.0 µM,19%
same,growth inhibition,[5]; at 33.0 µM,92% (active)
same,growth inhibition,[5]; [18],97% (active)
same,growth inhibition,[5]; at 50.0 µM,89.4% (active)
same,growth inhibition,[5]; at 100.0 µM,83% (active)
same,growth inhibition,[6]; at 1.2 µM,-69%
same,growth inhibition,[6]; at 3.7 µM,-40%
same,growth inhibition,[6]; [17],29%
same,growth inhibition,[6]; at 11.0 µM,19%
same,growth inhibition,[6]; at 33.0 µM,95% (active)
same,growth inhibition,[6]; [18],98% (active)
same,growth inhibition,[6]; at 50.0 µM,93.3% (active)
same,growth inhibition,[6]; at 100.0 µM,89% (active)
same,growth inhibition,[7]; at 1.2 µM,-18%
same,growth inhibition,[7]; at 3.7 µM,-8%
same,growth inhibition,[7]; at 11.0 µM,64%
same,growth inhibition,[7]; at 33.0 µM,96% (active)
same,growth inhibition,[7]; at 100.0 µM,93% (active)
same,growth inhibition,[8]; at 1.2 µM,5%
same,growth inhibition,[8]; at 3.7 µM,19%
same,growth inhibition,[8]; at 11.0 µM,45%
same,growth inhibition,[8]; at 33.0 µM,85% (active)
same,growth inhibition,[8]; at 100.0 µM,87% (active)
same,growth inhibition,[9]; [17],4%
same,growth inhibition,[9]; [18],-12%
same,growth inhibition,[9]; at 50.0 µM,85.8% (active)
same,growth inhibition,[10]; at 1.2 µM,-11%
same,growth inhibition,[10]; at 3.7 µM,0%
same,growth inhibition,[10]; [17],3%
same,growth inhibition,[10]; at 11.0 µM,-3%
same,growth inhibition,[10]; at 33.0 µM,89% (active)
same,growth inhibition,[10]; [18],79% (active)
same,growth inhibition,[10]; at 50.0 µM,91.2% (active)
same,growth inhibition,[10]; at 100.0 µM,87% (active)
same,growth inhibition,[11]; at 1.2 µM,-35%
same,growth inhibition,[11]; at 3.7 µM,-43%
same,growth inhibition,[11]; at 11.0 µM,33%
same,growth inhibition,[11]; at 33.0 µM,96% (active)
same,growth inhibition,[11]; at 100.0 µM,94% (active)
same,growth inhibition,[12]; at 1.2 µM,-39%
same,growth inhibition,[12]; at 3.7 µM,-38%
same,growth inhibition,[12]; at 11.0 µM,25%
same,growth inhibition,[12]; at 33.0 µM,95% (active)
same,growth inhibition,[12]; at 100.0 µM,95% (active)
same,growth inhibition,[13]; at 1.2 µM,-25%
same,growth inhibition,[13]; at 3.7 µM,-17%
same,growth inhibition,[13]; at 11.0 µM,23%
same,growth inhibition,[13]; at 33.0 µM,93% (active)
same,growth inhibition,[13]; at 100.0 µM,93% (active)
same,growth inhibition,[14]; at 1.2 µM,-36%
same,growth inhibition,[14]; at 3.7 µM,-25%
same,growth inhibition,[14]; at 11.0 µM,58%
same,growth inhibition,[14]; at 33.0 µM,92% (active)
same,growth inhibition,[14]; at 100.0 µM,87% (active)
CCCCOCn1c(=O)[nH]c(=O)c2cc(Br)ccc21,growth inhibition,[1]; at 1.2 µM,-35%
same,growth inhibition,[1]; at 3.7 µM,-45%
same,growth inhibition,[1]; at 11.0 µM,-30%
same,growth inhibition,[1]; at 33.0 µM,-6%
same,growth inhibition,[1]; at 100.0 µM,-10%
same,growth inhibition,[2]; at 1.2 µM,-37%
same,growth inhibition,[2]; at 3.7 µM,-18%
same,growth inhibition,[2]; at 11.0 µM,-58%
same,growth inhibition,[2]; at 33.0 µM,-44%
same,growth inhibition,[2]; at 100.0 µM,-39%
same,growth inhibition,[3]; at 1.2 µM,-59%
same,growth inhibition,[3]; at 3.7 µM,-71%
same,growth inhibition,[3]; at 11.0 µM,-50%
same,growth inhibition,[3]; at 33.0 µM,-61%
same,growth inhibition,[3]; at 100.0 µM,-92%
same,growth inhibition,[4]; at 1.2 µM,-52%
same,growth inhibition,[4]; at 3.7 µM,-36%
same,growth inhibition,[4]; at 11.0 µM,-47%
same,growth inhibition,[4]; at 33.0 µM,-32%
same,growth inhibition,[4]; at 100.0 µM,-32%
same,growth inhibition,[5]; at 1.2 µM,-35%
same,growth inhibition,[5]; at 3.7 µM,-26%
same,growth inhibition,[5]; [17],21%
same,growth inhibition,[5]; at 11.0 µM,-10%
same,growth inhibition,[5]; at 33.0 µM,-24%
same,growth inhibition,[5]; [18],22%
same,growth inhibition,[5]; at 50.0 µM,18.7%
same,growth inhibition,[5]; at 100.0 µM,-15%
same,growth inhibition,[6]; at 1.2 µM,-1%
same,growth inhibition,[6]; at 3.7 µM,6%
same,growth inhibition,[6]; [17],14%
same,growth inhibition,[6]; at 11.0 µM,2%
same,growth inhibition,[6]; at 33.0 µM,11%
same,growth inhibition,[6]; [18],11%
same,growth inhibition,[6]; at 50.0 µM,4.05%
same,growth inhibition,[6]; at 100.0 µM,-5%
same,growth inhibition,[7]; at 1.2 µM,-22%
same,growth inhibition,[7]; at 3.7 µM,-50%
same,growth inhibition,[7]; at 11.0 µM,-39%
same,growth inhibition,[7]; at 33.0 µM,-35%
same,growth inhibition,[7]; at 100.0 µM,-42%
same,growth inhibition,[15]; [17],59%
same,growth inhibition,[15]; [18],91% (active)
same,growth inhibition,[15]; at 50.0 µM,90.2% (active)
same,growth inhibition,[8]; at 1.2 µM,-20%
same,growth inhibition,[8]; at 3.7 µM,-11%
same,growth inhibition,[8]; at 11.0 µM,-38%
same,growth inhibition,[8]; at 33.0 µM,-21%
same,growth inhibition,[8]; at 100.0 µM,-29%
same,growth inhibition,[10]; at 1.2 µM,-46%
same,growth inhibition,[10]; at 3.7 µM,-36%
same,growth inhibition,[10]; [17],23%
same,growth inhibition,[10]; at 11.0 µM,-35%
same,growth inhibition,[10]; at 33.0 µM,-39%
same,growth inhibition,[10]; [18],92% (active)
same,growth inhibition,[10]; at 50.0 µM,82.2% (active)
same,growth inhibition,[10]; at 100.0 µM,-33%
same,growth inhibition,[11]; at 1.2 µM,-21%
same,growth inhibition,[11]; at 3.7 µM,-20%
same,growth inhibition,[11]; at 11.0 µM,-21%
same,growth inhibition,[11]; at 33.0 µM,-19%
same,growth inhibition,[11]; at 100.0 µM,0%
same,growth inhibition,[16]; [17],28%
same,growth inhibition,[16]; [18],32%
same,growth inhibition,[16]; at 50.0 µM,26.9%
same,growth inhibition,[14]; at 1.2 µM,-19%
same,growth inhibition,[14]; at 3.7 µM,-5%
same,growth inhibition,[14]; at 11.0 µM,-1%
same,growth inhibition,[14]; at 33.0 µM,9%
same,growth inhibition,[14]; at 100.0 µM,38%

# Source: PubChem BioAssay (NCI)
